The campaign covered roughly 63,000 compounds. About 1,100 (1.7%) were called active.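 The calls were made as follows: active = compounds whose percent cytotoxicity in the single-dose primary screen, scaled between solvent and toxic-drug controls, exceeds 50; inactive = the rest.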 Many of the other results were omitted from the sample, so actives are more common in it than they were. Potency and affinity values are given separately.
assay: viability loss of HPDE-C7K cells – cell-based, fluorescence, HTS, primary screen (AID 431); conditions: HPDE-C7K KRASV12 cells, Alamar Blue viability, 48 h; at 10 µM; hits give high values;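 also: 0% = DMSO solvent wells and 100% = doxorubicin-treated wells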

Row | Compound | cytotoxicity
1 | COC(=O)C(C)Sc1nc2c(c(=O)[nH]c(=O)n2C)n1CCCc1ccccc1 (centres undefined) | -4.9% (inactive)
2 | COc1cc(NS(=O)(=O)c2ccc(C)cc2C)cc(OC)c1OC | 30.3% (inactive)
3 | COc1ccc(N2CCN(C(=O)c3ccc4c(c3)OCO4)CC2)cc1 | 17% (inactive)
4 | O=C(Nc1ccc2c(c1)oc1ccccc12)c1cccnc1 | 53.2% (active)
5 | C=CCOC(=O)CC(NC(=O)c1ccccc1)c1ccccc1 (centres undefined) | -11.4% (inactive)
6 | Clc1ccc(-c2nnc3sc(Cc4cccs4)nn23)c(Cl)c1 | -3.4% (inactive)
7 | Cc1c(C(=O)N2CCN(C)CC2)oc2c1C(=O)CC(C)(C)C2 | -40.9% (inactive)
8 | Clc1ccccc1Cn1nnc2c(Nc3ccccc3)ncnc21 | -4.9% (inactive)
9 | Oc1ccc(CNc2ccccc2)c2cccnc12 | 44.4% (inactive)
10 | O=S(=O)(O)c1nc2ccccc2n1CCOc1ccccc1 | 5.6% (inactive)
11 | Cc1cccc(Nc2ccccc2C(=O)O)c1C | 6% (inactive)
12 | Cc1ccc(Nc2nc(N)nc(CN3CCN(C)CC3)n2)cc1C | -27.5% (inactive)
13 | Cc1cc(C)n(S(=O)(=O)Cc2ccccc2)n1 | -3.7% (inactive)
14 | CC(C)OC(=O)c1cc(=O)[nH]c2ccccc12 | 13.4% (inactive)
15 | COc1cc2c(O)c3c(c(-c4ccc5c(c4)OCO5)c2cc1OC)C(=O)OC3 | 99.9% (active)
16 | O=C(Nc1ccccc1Cl)N1CCN(c2ccc3nnc(-c4ccc(F)cc4)n3n2)CC1 | 19.5% (inactive)
17 | CCOC(=O)N1CCC(NC(=O)c2cc(S(=O)(=O)N3CCC4(CC3)OCCO4)ccc2F)CC1 | -4.2% (inactive)
18 | CC(=O)Nc1nc(C)c(Oc2ccccc2)c(=O)[nH]1 | 6.8% (inactive)
19 | O=C(Nc1ccc2oc(-c3ccccc3)nc2c1)c1ccc2c(c1)OCCO2 | 37% (inactive)
20 | COc1ccc(NC(=O)c2ccc(-n3nc(C)c[n+]3[O-])cc2)cc1 | -7.1% (inactive)
21 | COc1cc(S(=O)(=O)n2nnc3ccccc32)c(OC)cc1Cl | 59.1% (active)
22 | COc1ccc(CC(=O)N2CCN(C(=O)Cc3ccc(OC)cc3)CC2)cc1 | -6.3% (inactive)
23 | Cc1sc(NC(=O)CSc2nnnn2C2CCCC2)c(C#N)c1C | -6.4% (inactive)
24 | Cc1ccc2[nH]c(C)c(CN(C)C3CCN(C)CC3)c(=O)c2c1 | -9.9% (inactive)
25 | CCOC(=O)CSc1nc2cc(OC)ccc2cc1C#N | 12.3% (inactive)

Row | Compound | cytotoxicity
26 | CCCCn1c(SCC(=O)Nc2cc(C)on2)nc2ccccc2c1=O | -8.1% (inactive)
27 | CCOc1cc(C(=O)N(C)c2ccccc2)cc(OCC)c1OCC | 4.9% (inactive)
28 | CCOC(=O)c1ccc(-n2[nH]c(-c3ccccc3)cc2=O)cc1 | 58.5% (active)
29 | CCOc1ccc(OCC)c(NC(=O)CN(c2ccc(C)cc2)S(=O)(=O)c2c(C)noc2C)c1 | -6.3% (inactive)
30 | c1ccc(-c2nc(-n3ccnc3)nc(-n3ccnc3)n2)cc1 | 19.8% (inactive)
31 | O=C(Nc1ccccc1C(F)(F)F)N1CCN(c2ccc3nnc(-c4ccc(F)cc4)n3n2)CC1 | 1.9% (inactive)
32 | CCCCn1c(-c2cc(Cl)ccc2OC)n[nH]c1=S | -11.5% (inactive)
33 | Cc1cccc(OCCn2c(=O)n(C)c3ccccc32)c1 | 2.1% (inactive)
34 | COC(=O)c1[nH]c2c(c1C)C(=O)CC(c1cc(OC)ccc1OC)C2 (centres undefined) | 18.9% (inactive)
35 | CCSC(SCC)[C@H](O)[C@@H](O)[C@H](O)[C@H](O)CO | -20.9% (inactive)
36 | CCc1ccc(C2CC(=O)N3CN(c4ccccc4)CSC3=C2C#N)cc1 (centres undefined) | 2.4% (inactive)
37 | O=C(Nc1ccc(S(=O)(=O)N2CCCCC2)cc1)c1ccncc1 | -7.1% (inactive)
38 | COC(=O)c1c(-c2cccs2)csc1NC(=O)CN1CCOCC1 | 4.8% (inactive)
39 | O=C(c1ccc(S(=O)(=O)N2CCCC2)cc1)N1CCN(Cc2ccc3c(c2)OCO3)CC1 | 4.3% (inactive)
40 | O=C(Nc1cccc(NC(=O)c2ccc(-c3cccc(Br)c3)o2)c1)c1ccco1 | 66.3% (active)
41 | Cc1ccc2nc3sc(C(=O)N4CCOCC4)c(N)c3cc2c1 | 5.9% (inactive)
42 | COc1cccc2cc(C(=O)Nc3cccnc3N3CCOCC3)c(=O)oc12 | 7.3% (inactive)
43 | CC1CCCN(c2nc3ccccc3nc2C(C#N)S(=O)(=O)c2ccccc2)C1 (centres undefined) | 47.8% (inactive)
44 | COc1ccc(OC)c(NC(=O)c2cc(-c3ccc(C)cc3O)n[nH]2)c1 | -0.5% (inactive)
45 | c1ccc2c(c1)CCN2CCN1CCc2ccccc21 | 1.1% (inactive)
46 | CC1(N2CCOCC2)CC2(O)C(=[N+]1[O-])CCc1c2no[n+]1[O-] (centres undefined) | 58.3% (active)
47 | Cc1ccc(C(=O)/C=C/Nc2cccc(O)c2)cc1 | 60.9% (active)
48 | COc1ccc(-c2nsc3c(N4CCN(S(=O)(=O)c5ccccc5)CC4)ncnc23)cc1 | 56.4% (active)
49 | CCOc1ccc(/C(O)=C2\C(=O)C(=O)N(CCN(C)C)C2c2cc(OC)ccc2OC)cc1Cl (centres undefined) | -1.7% (inactive)
50 | CC1(C(=O)O)CC(C)(C(=O)O)CC(C)(C(=O)O)C1 (centres undefined) | -1.4% (inactive)

Row | Compound | cytotoxicity
51 | CC(C)(C)SCCNC(=O)COc1ccc(Cl)cc1 | 7.6% (inactive)
52 | CCCCOc1ccc(-c2c(C#N)c(N)nc(SCC(N)=O)c2C#N)cc1 | 105% (active)
53 | CC(=O)c1cccc(NC(=O)c2cc(C(C)C)on2)c1 | -17.2% (inactive)
54 | Oc1cccc(Nc2ncnc3ccccc23)c1 | 4.2% (inactive)
55 | CCCCC(=O)Nc1ccc2c(c1)nc1n2CCOC1 | -4.8% (inactive)
56 | CC(NC(=O)NCC1CCCO1)(C(F)(F)F)C(F)(F)F (centres undefined) | -11.1% (inactive)
57 | CC(CC(=O)O)CC1=NS(=O)(=O)c2ccccc2N1 (centres undefined) | -8.6% (inactive)
58 | C=CCn1cnc2c(c1=O)c1nc3ccccc3nc1n2/N=C/c1cccc(OC)c1OC | 59.6% (active)
59 | Cc1ccc(-n2ncc3c(NCc4ccco4)ncnc32)c(C)c1 | 5.4% (inactive)
60 | Cc1cc(OCc2nn[nH]n2)c2c(C)c(Cc3ccccc3)c(=O)oc2c1 | 13.7% (inactive)
61 | O=C(Nc1nccs1)c1cc2sccc2n1Cc1ccc(F)cc1 | -3.4% (inactive)
62 | c1ccc(Nc2ncnc3c2oc2ccccc23)cc1 | -10% (inactive)
63 | CC(C)N(C(=O)COc1ccc(Br)cc1Cl)C(C)C | -4.2% (inactive)
64 | CC1(C)CC(=O)C(C=NCC2CCCO2)=C(O)C1 (centres undefined) | -19.7% (inactive)
65 | Cc1cc(C)n(-c2nnc(C)n2/N=C/c2cc(Br)ccc2OCc2ccccc2)n1 | 65.2% (active)
66 | CCc1nnc(NC(=O)CSc2nc3c(cc2C#N)CCCC3)s1 | 8.4% (inactive)
67 | C=C(C)COc1ccc(-c2[nH]ncc2Oc2ccccc2OCC)c(O)c1 | 78.4% (active)
68 | COc1ccc2c(c1)OC(O)(C(F)(F)F)CC2=O (centres undefined) | -1.5% (inactive)
69 | Oc1ccc(CNc2ccc(F)cc2)c2cccnc12 | 53.3% (active)
70 | CC1CCN(c2nc(-c3ccc(F)cc3)cc(C(F)(F)F)n2)CC1 | -19.1% (inactive)
71 | Cc1oc(C)c2c(=O)ccc3c(c12)OC(N)=C(C#N)C3c1ccccc1 (centres undefined) | -7.8% (inactive)
72 | CS(=O)(=O)N1CCN(c2nc(-c3ccccc3)cs2)CC1 | 11.2% (inactive)
73 | O=C(Nc1ncnc2sc3c(c12)CCC3)c1ccco1 | 10.7% (inactive)
74 | C=CCOC(=O)CCC(=O)Nc1cc(OC)nc(OC)n1 | 51.4% (active)
75 | CCCCn1c(=N)n(CC(O)COc2ccccc2)c2ccccc21 (centres undefined) | 13.3% (inactive)

Row | Compound | cytotoxicity
76 | COc1cccc(C(=O)Nc2ccc(NC(=O)C(C)(C)C)cn2)c1 | 19.5% (inactive)
77 | CC(C)(O)c1cc(=O)sc2nc3ccccc3n12 | -10.2% (inactive)
78 | CCOc1ccc(N2CC(=O)SC2=S)cc1 | -11.8% (inactive)
79 | Cn1c(COc2ccccc2)nnc1SCC(=O)Nc1ccc2c(c1)OCO2 | 9.4% (inactive)
80 | COc1cccc(/C=N/n2c(CO)nc3ccccc32)c1OC | -4.1% (inactive)
81 | O=C(OCCCc1ccncc1)c1ccc(S(=O)(=O)N2CCOCC2)cc1 | -10.8% (inactive)
82 | COc1ccccc1N1CCN(C(=O)CCCCn2c(=O)[nH]c3ccsc3c2=O)CC1 | 1.8% (inactive)
83 | N#Cc1c(NCCO)nc(NCc2ccccc2)c2c1CCN(Cc1ccccc1)C2 | 40.8% (inactive)
84 | CC(C)CNC(=O)c1c(N)n(/N=C/c2ccccn2)c2nc3ccccc3nc12 | 1.7% (inactive)
85 | Cn1c(SCC2CCCO2)nnc1-c1ccncc1 (centres undefined) | -3.1% (inactive)
86 | CC1CCc2cc(F)ccc2N1C(=O)CCC(=O)O (centres undefined) | -12.5% (inactive)
87 | O=C(Nc1ccncc1)c1ccccc1F | -14.5% (inactive)
88 | Cc1cc(-c2ccccc2)c(C#N)c(N)n1 | 12.6% (inactive)
89 | CC(C)c1nc(SCC(=O)NCc2ccccc2)n[nH]1 | -9.2% (inactive)
90 | COC(=O)c1ccc(Oc2nc(C)cc(Oc3ccccc3)n2)cc1 | -1.7% (inactive)
91 | N#Cc1nc(-c2cccs2)oc1NCCc1ccccc1 | 50.3% (active)
92 | CN(C)c1ccc(-c2nn3c(-c4ccc(Cl)cc4)nnc3s2)cc1 | -7.1% (inactive)
93 | O=C(COc1ncnc2ccc(Br)cc12)Nc1ccc(N2CCOCC2)cc1 | -7.7% (inactive)
94 | O=C(Cn1c(CN2CCCCC2)nc2ccccc2c1=O)NCc1ccco1 | -21.9% (inactive)
95 | CCC(CC)C1C(C#N)=C(N)Oc2n[nH]c(C)c21 (centres undefined) | 56.7% (active)
96 | O=C(NCc1ccco1)c1cc(-c2ccncc2)nc2ccccc12 | -8.1% (inactive)
97 | C=CCn1cnc2c(c1=O)c1nc3ccccc3nc1n2/N=C/c1ccccn1 | -21.9% (inactive)
98 | O=C(CN1C(=O)CCS(=O)(=O)c2ccccc21)Nc1cccc(Cl)c1 | 2.5% (inactive)
99 | Cc1cc(N2C3CCC2CC(O)(c2ccc(F)cc2)C3)nc(-c2ccccc2)n1 (centres undefined) | 76.5% (active)

— PubChem BioAssay AID431 (Sanford-Burnham Center for Chemical Genomics, 2006)
